# Most compounds without a hit are left out; they make up all but 2.8% or so of the library.
# Shn3 inh set2: inhibitors of Schnurri-3 3'UTR reporter in osteoblasts | Clone20 osteoblast Shn3 3'UTR firefly luciferase, 24 h | AID 588674 | actives 0.52% (n = 360,000) | inhibition, % at 12.5 µM;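 active = mean inhibition of at least 75% with every replicate also reaching 75%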
# HIF-2a block: HIF-2a inhibition. actives 0.72% (n = 360,000). 786-0 RCC cells HIF-2a reporter, luciferase luminescence, overnight. inhibition, % at 18.8 µM;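 active = inhibition of the luminescence signal of 40% or more relative to plate controls, in a single-dose primary screen at 18.75 µM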
# KKLEB cytotox: reduces viability of KKLEB cystic fibrosis airway cells | KKLEB CF airway cells viability, ATPlite luminescence, overnight; hits give low values; cells stimulated with P. aeruginosa culture filtrate | activity change (cytotoxicity), % at 5 µM | actives 0.36% (n = 360,000) | AID 602141;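 active = corrected activity change at or below -50% at 5 µM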
# TRPM1 prom inh: reduces MITF-dependent TRPM1 promoter luciferase signal; actives 0.83% (n = 330,000); SK-MEL-5 TRPM1 promoter luciferase, 24 h; inhibition, % at 12.5 µM; AID 488899;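 active = mean inhibition across replicates of 60% or more, whatever share of single replicates reaches that level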
# Peg3 prom inh: reduces Peg3 promoter-driven luciferase expression in HeLa; inhibition, % at 20 µM; actives 1.7% (n = 360,000); HeLa PEG-Prom luciferase reporter, luminescence, overnight; AID 588405;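 active = inhibition of at least 50% at 20 µM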
# CF NFkB block: blocks PAF-induced NF-kB reporter in cystic fibrosis cells; KKLEB NF-kB-GFP reporter, GFP fluorescence overnight; inhibition, % at 5 µM; actives 0.86% (n = 360,000);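 active = at least 50% inhibition at 5 µM, scaled per plate between neutral and stimulator controls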;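 note: PAF is a Pseudomonas aeruginosa culture filtrate used as stimulus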
# CF NFkB inh conf: confirmation of cystic fibrosis induced NF-kB inhibitors | KKLEB CF airway cells, PAF-induced NF-kB-GFP fluorescence, overnight | actives 64% (n = 1,300) | shares compounds with CF NFkB block | inhibition, % at 5 µM; in the data active = inhibition above about 40%;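 note: stimulus PAF is a Pseudomonas aeruginosa filtrate and not platelet activating factor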
# Numbers stand for hits; . = inactive; / = no result shown.
SMILES,Shn3 inh set2,HIF-2a block,KKLEB cytotox,TRPM1 prom inh,Peg3 prom inh,CF NFkB block,CF NFkB inh conf
CCOC(=O)N1C(=O)[C@](c2ccc(Cl)cc2)(C(C)C)N1C(=O)OCC,.,.,.,.,68,51,.
CCOc1cc2nc3c4ccccc4n(C)c3nc2cc1OCC,.,.,.,.,.,.,/
Cc1ccc(S(=O)(=O)NC(Cc2ccccc2)C(=O)NN)cc1 (stereo not drawn),.,.,.,.,.,.,/
COc1ccc(C(=O)c2sc(Nc3ccccc3F)nc2N)cc1,.,.,.,/,.,.,/
COc1ccc(/C=C2/SC(=S)N(CCC(=O)N3CCN(C)CC3)C2=O)cc1,.,.,.,.,.,.,/
Cc1ccc(-c2cc(C(=O)Nc3sc4c(c3C(=O)NCc3ccco3)CCC4)[nH]n2)c(O)c1,.,.,.,.,.,.,/
COc1cccc(CNc2nc3cc(-c4ccccc4)sc3c(=O)n2C)c1,.,.,.,/,.,.,/
O=C(/C=C/c1ccccc1F)c1cccc([N+](=O)[O-])c1,.,.,.,.,.,.,/
Cc1ccc(-n2nc3c(c2NC(=O)c2ccc4c(c2)OCO4)CS(=O)C3)c(C)c1 (stereo not drawn),.,.,.,.,.,.,/
CC(C)C1C(=O)N(Cc2cn(Cc3ccco3)nn2)CCS(=O)(=O)N1Cc1ccc(-c2ccc(F)cc2)cc1 (stereo not drawn),.,.,.,/,.,56,.
Cc1cc(C)nc(NC(=O)CCCC(=O)O)c1,.,.,.,.,.,.,/
COc1ccc(CCN2CC(C(=O)NCCc3ccccc3C)CCC2=O)cc1 (stereo not drawn),.,.,.,.,.,.,/
O=C(O)c1ccc(-n2ncc(Cl)c(Cl)c2=O)cc1,.,.,.,/,.,74,.
COc1ccc(-c2ccc(CN3C(CC(C)C)C(=O)N(Cc4cn(Cc5ccco5)nn4)CCS3(=O)=O)cc2)cc1 (stereo not drawn),.,.,.,/,.,57,.
COc1ccc(NC(=O)Nc2nnc(-c3ccccc3SCc3ccccc3)s2)cc1,.,.,.,.,.,50.3,.
CN(CC(=O)Nc1ccc(OC(F)(F)F)cc1)C(=O)/C=C/c1cc2c(cc1[N+](=O)[O-])OCO2,.,.,.,.,.,.,/
O=C(Nc1cccc(Cl)c1)Nc1ccc(Br)cc1F,.,.,.,.,.,59,.
COc1cc(/C=N/NC(=O)c2ccccc2O)ccc1OCC(=O)Nc1ccccc1,.,.,.,.,.,.,/
CC1CC2C3CCC4=CC(=O)C=CC4(C)[C@@]3(Cl)C(O)CC2(C)C1(O)C(=O)CO (stereo partly drawn),.,.,.,.,.,66.5,.
CCCc1ccc(Oc2coc3cc(OCC(=O)Nc4ccccc4C)ccc3c2=O)cc1,.,.,.,.,.,.,/
CN(Cc1ccccc1)C(=O)[C@@H]1CCCN1C(=O)[C@@H]1CCCN1C(=O)c1cccc(Cl)c1,/,.,/,/,/,/,/
CN1CCN(C(=O)CCCN2C(=O)/C(=C/c3ccccc3)SC2=S)CC1,.,.,.,.,.,.,/
C[C@H]1CN([C@@H](C)CO)C(=O)CCCn2cc(nn2)CO[C@@H]1CN(C)C(=O)Nc1ccc2c(c1)OCCO2,.,.,.,/,.,.,/
O=C(Nc1cccc(Cl)c1)Nc1cc(S(=O)(=O)N2CCCCC2)ccc1Cl,.,.,.,80,66,50,75
Cn1cnnc1SCc1ccc(C(=O)N/N=C(/CCC(=O)O)c2ccc(C(C)(C)C)cc2)cc1,.,.,.,.,.,.,/
SMILES,Shn3 inh set2,HIF-2a block,KKLEB cytotox,TRPM1 prom inh,Peg3 prom inh,CF NFkB block,CF NFkB inh conf
COc1ccc(OC)c(C2CC(=O)c3c([nH]c(C(=O)OC(C)C)c3C)C2)c1 (stereo not drawn),.,.,.,.,.,61,86
Cn1nc(C(=O)N2CCN(C(c3ccccc3)c3ccccc3)CC2)c2ccccc2c1=O,.,.,.,.,.,.,/
N=c1c(S(=O)(=O)c2ccc(Br)cc2)cc2c(=O)n3ccccc3nc2n1Cc1ccco1,.,.,.,.,.,82,.
c1ccc(-c2nc3nonc3nc2-c2ccccc2)cc1,.,.,.,61.7,.,72.2,65.7
Cc1cc(C)c(C#N)c(SCC(=O)c2ccc(Cl)cc2Cl)n1,.,.,.,.,60.0,71.6,67.2
COc1cccc(/C=N/n2c(C3CCCCC3)n[nH]c2=S)c1,.,.,.,.,.,60,77
CC1(Cc2cccc(F)c2)C(=O)Nc2ccc(-c3cccnc3)cc21 (stereo not drawn),.,.,.,/,.,72.4,66.3
C=C(C)[C@@H]1CC[C@]2(C(=O)O)CC[C@]3(C)[C@H](CC[C@@H]4[C@@]5(C)CC[C@H](O)C(C)(C)[C@@H]5CC[C@]43C)[C@@H]12,.,.,.,.,54,70,56
Cn1c(=O)c2cc(NC(=S)NC3CCCCC3)ccc2n1-c1ccccc1,.,.,.,/,.,.,/
CCOC(=O)C1=C(c2ccccc2)NC(SCC(=O)Nc2ccc(C)cc2)=C(C#N)C1c1ccco1 (stereo not drawn),.,.,.,.,.,.,/
CC(O)C(NS(=O)(=O)c1ccc(Cl)cc1)C(=O)OCC(=O)c1ccc2c(c1)NC(=O)CO2 (stereo not drawn),.,.,.,.,.,.,/
COC(=O)c1cc(NC(=O)Nc2cccc(Cl)c2)ccc1Cl,.,.,.,.,.,50,.
CNc1ccc(/C=C(\C#N)c2ccccn2)cc1[N+](=O)[O-],.,.,.,.,.,.,/
COC(=O)N1C(=O)[C@@](Cc2ccccc2)(c2ccccc2)N1C(=O)OC,.,.,.,.,.,56.6,54.6
C[C@@H]1C[C@H]2[C@@H]3CCC4=CC(=O)C=C[C@]4(C)[C@@]3(Cl)[C@@H](O)C[C@]2(C)[C@@]1(OC(=O)c1ccco1)C(=O)CCl,.,.,.,.,67.8,88.9,.
O=C(CN1C(=O)CCC1=O)Nc1nc(-c2nc3ccccc3s2)cs1,.,.,.,.,.,71,92
COc1ccc(Nc2nc(-c3cccs3)nc3ccccc23)cc1S(=O)(=O)N1CCOCC1,.,.,.,.,55.4,90.3,102.8
Cc1cc(S(=O)(=O)N2CCOCC2)ccc1OCC(=O)NCc1ccccn1,.,.,.,.,.,.,/
Cc1cc(C)c2c(N=NN3CCOCC3)[nH]nc2n1,.,.,.,.,.,.,/
CCCN(CC(=O)Nc1ccccc1OC)C(=O)c1ccc(COc2ccccc2)o1,.,.,.,.,.,.,/

# High-throughput results from PubChem BioAssay.
